# Whole data set: some 4,500 sequences, median “median log2 fold change of GCK-ALFA target abundance (FLAG IP / Myc IP barcode read proportion)” near 0.078, cut for the lowest 2% near -0.6. The sample as a whole holds a higher share of the lowest values than the screen did.
# B1: GBRAP_48_5840 (protein)
# chain: EEEKREKAIEEILKIIKETAELLEEAKEEGLSEAAFEAILIDAAEEIKEVLEKYLGLGEEFEKLPLEEQLAIVEELVKTYKEEGEEATRKKIKEFIEKLE
# B2: GBRAP_186_5371 (protein)
# chain: EEEAEKEIEEFIDEAAKKGYVISGVLEVKEFTEEAKKKIFDELEALAEFSAEFGYKGALIIKSTVSEEEFEELKKFVEEKRDELSKETGAEVEVKIVHVK
# B3: GBRAP_78_6619 (protein)
# chain: ETKEKIIELLDRARDRMREIARREPEVRDLANEAAVLVGTAILMVDTGEESKEEIIEELEEALKVAKELLERLEGRDEESVKLAKEAIEDLKKAIELVKK
# B4: GBRAP_160_4698 (protein)
# chain: TATAEKLKAFVKEEFEKAKEEIEGESREQRAVILAGTGGEILMELVEDPNATDELEDEVLAIFDDAVATLLANPNLTLEETKALIDEVEAKVLAAIDKHL
# B5: GBRAP_166_4925 (protein)
# chain: MIEEKVEEARKRLEEVIREGRADPSLTDGQITAAMAYEVAEMLKDIEDEEEKLAVVEEGLRLAKEEGLDPRRLATLTASLYGFSDEERERIDEITEKILA
# B6: GBRAP_53_6398 (protein)
# chain: AAAAIAAGLAELEALIAEVEADPTLDAADVAARAGALLKALAAAGAPEAELTALARRLAAAVAARGLGVEVSTALAATAAAAGREAVAAVFTEAAVEDLE
# B7: GBRAP_128_3157 (protein)
# chain: STEEVREETRRLLEEIRESDEEEAREIARELFALILTLSDEEAEAAVEVILELLPELSKEKLEILADVAREMRPEADPFKAELLAEVEVEALNEALELEE
# B8: GBRAP_45_5811 (protein)
# chain: SEELKETREKLEELLKKAKELAEKLKEEDPEKFTPLLELLEEAEKLLKEEPESLEAWERIEELLEEALKLALDSKKASAELLETLLEAANLALEAKELLE
# B9: GBRAP_52_5842 (protein)
# chain: MEEEARRLAEELVALAEAGREEELDALIEEIVETLSEEEVMLVLEELARLAAEADPETAEVIFDVADRLADAALAAGFDEMEMSLGLALVGAAVYKALQR
# B10: GBRAP_184_5031 (protein)
# chain: SVIERTIKADNLEELEAKLEKLKEEVKGSKADLIVTLDIKNPTEEMIKTALKRLGEMKKNGDVSSVTVGFARLLSEELIDVALKTADEEGVKVVLPISEE
# B11: GBRAP_52_6157 (protein)
# chain: MEARAEAYANALIAAVKAGDEAAIRALMEEIAATLSEEEIELMMAIVAEKVAGLTPEEQERAVEAALELEDILIAAGHDENIASYNTARVAGAAYDALQA
# B12: GBRAP_52_6039 (protein)
# chain: MEEEMRRKAEEIVELVKAGRRAEAEARIRELVATWSEEELELLGEELARLAREAEPEDLDAVMEAALMLADALEAAGYDPAFADDLLARVAAAAVENLQR
# B13: GBRAP_14_3840 (protein)
# chain: REEVRRLLLEAVERAVEEVRKFAPEEARERVEALREVLRRAVDEGLETGDLEEAERRLVEVAEAAVRELFADLPPEERGALVAVAVDELVEGFEELEERL
# B14: GBRAP_80_6763 (protein)
# chain: MMEELEEALEELSELLPELAEELRATVEALLELGVPVEDLLRLLKALVELAKLDKEKAEAILREFIAEVNEAIARGDLEEARALVIDAESDALLEVEELE
# B15: GBRAP_125_3054 (protein)
# chain: NLEEAIEALAELGKILGLSEEEVEELRKLAEKYGVKGTLYALLLAEGEEELAELVAKLTEEEVIEVLKRLLEYIKSHPNITKEEALEKLKELAEEALAKK
# B16: GBRAP_117_2592 (protein)
# chain: SATREAARAKIRATVAEVEALFKELAGLSPEEQAEALAAMRERVKAVLREVIEELGEEEAEELLDEALLDTDAETYFFLESVREDTLEELEEEEEEEERE
# B17: GBRAP_52_6014 (protein)
# chain: MRERLRAFVDEVLALVRAGKEEEARALIEELVASLNEEEIELLIDVLAERAAAARPEDQEAVWRLAEMLAEALEEAGVDEALADDLLARVAAALYAAEQA
# B18: GBRAP_83_6975 (protein)
# chain: AEEIVVAAPADRVEEAVEIAIDLAKEEGKKVTLEILTTPEQRERVLEAVERLLKEVPNIEIVVVLRGATKEEAEELEKELKEIAKELGVNADIEVLIEEP
# B19: GBRAP_26_5452 (protein)
# chain: MEEKLEALRDRLVELADELLDPETAALLKVEVDNIVALAELELEEANGDLEKELAVVEEMLEDLEEALDDLEVPEEVKEKLLEAAREAAEEIKEYLKKKS
# B20: GBRAP_26_5451 (protein)
# chain: MEELLERFRERLERAADELLDPETAALLKVAVDDIIALAELELEEANGDLEKELEIVEEMLEDLEEELEDLEVPEEVREKLLEIAREEAEEIKKALKEER
# Biological target: GABARAP, O95166
# Assay: median log2 fold change of GCK-ALFA target abundance (FLAG IP / Myc IP barcode read proportion) (log2 ratio); each designed protein is fused to an ALFA-tag nanobody in HEK293 cells to bring the named protein to FLAG-tagged glucokinase (GCK); Myc marks an untargeted standard; higher = target protein stabilised (more abundant)
# Settings: target protein: 3xFLAG-MCP-GCK-ALFA reporter; HEK293 landing pad (RPLP)
# Outline: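 Binders fused to an ALFA nanobody were recombined as a library into HEK293 landing-pad cells, which were induced with 2 μg mL^−1 doxycycline and then transfected to express a FLAG-tagged target and a Myc-tagged standard. After 48 h, circular RNA barcodes recovered by anti-FLAG and anti-Myc immunoprecipitation of lysates were reverse transcribed, amplified and sequenced. Each binder's target abundance is the median log2 ratio of FLAG to Myc barcode read proportions, from barcodes present at ≥10^−7 in both replicates, binders carrying ≥3 barcodes per replicate, a 10^−6 pseudocount and pooled replicates.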
# Sequence of GABARAP, O95166 (O95166 whole entry, the tested form may be a part): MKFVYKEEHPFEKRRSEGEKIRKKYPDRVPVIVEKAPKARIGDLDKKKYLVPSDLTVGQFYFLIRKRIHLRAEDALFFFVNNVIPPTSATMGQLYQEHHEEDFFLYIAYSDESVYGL
row,Binder,median log2 fold change
1,B1,-0.364
2,B2,0.163
3,B3,0.338
4,B4,-0.69
5,B5,0.302
6,B6,0.254
7,B7,0.00897
8,B8,0.129
9,B9,-0.837
10,B10,0.0419
11,B11,-0.262
12,B12,-0.911
13,B13,0.0661
14,B14,0.0537
15,B15,-1.42
16,B16,0.191
17,B17,-0.157
18,B18,0.0242
19,B19,-0.454
20,B20,-1.2
